Holding throughout (assay): PBM; 200 nM protein, PBS
What all share (settings): dsDNA, one strand shown

In experiment [1] the target is PITX2 (Homo sapiens, UniProt Q99697 72-157).
Experiment [2] has as its target T1, SIX6 (Homo sapiens, UniProt O95475 114-200, T165P).
T1 sequence: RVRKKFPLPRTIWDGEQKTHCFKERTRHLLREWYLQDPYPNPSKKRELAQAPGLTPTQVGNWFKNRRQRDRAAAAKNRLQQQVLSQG

The target of experiment [3] is T2, SIX6 (Homo sapiens, UniProt O95475 114-200, T165I).
T2 sequence: T1 sequence with P52I

The target of experiment [4] is T3, NKX2-4 (Homo sapiens, UniProt Q9H2Z4 175-261, P217L).
T3 sequence: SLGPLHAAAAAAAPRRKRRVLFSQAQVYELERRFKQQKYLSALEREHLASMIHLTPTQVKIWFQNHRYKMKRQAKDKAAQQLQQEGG

For experiment [5], the target named is T4, NKX2-4 (Homo sapiens, UniProt Q9H2Z4 175-261, T231S).
T4 sequence: T3 sequence with L43P, T57S

The target in experiment [6] is T5, NKX2-4 (Homo sapiens, UniProt Q9H2Z4 175-261).
T5 sequence: T3 sequence with L43P

Experiment [7] has as its target T6, NKX2-4 (Homo sapiens, UniProt Q9H2Z4 175-261, R246Q).
T6 sequence: T3 sequence with L43P, R72Q

Experiment [8] deals with T7, NKX2-6 (Homo sapiens, UniProt A6NCS4 118-204).
T7 sequence: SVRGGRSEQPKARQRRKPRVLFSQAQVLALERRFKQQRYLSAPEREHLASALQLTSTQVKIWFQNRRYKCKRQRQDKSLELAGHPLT

Experiment [9] concerns the target CRX (Homo sapiens, UniProt O43186 26-111).
The target of experiment [10] is CRX (Homo sapiens, UniProt O43186 26-111, E42D).

Substitutions are numbered along the chain they refer to.

Sequence of CRX (Homo sapiens, UniProt O43186 26-111, E42D) (O43186 26-111 E42D): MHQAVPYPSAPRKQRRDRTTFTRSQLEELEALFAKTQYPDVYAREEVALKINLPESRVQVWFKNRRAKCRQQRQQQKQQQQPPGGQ
Sequence of CRX (Homo sapiens, UniProt O43186 26-111) (O43186 26-111): as the sequence (O43186 26-111 E42D) above, with D17E counted along it

Regarding AATTAATC, the binding signal in [1] was 12.4 upbm affinity estimate (log intensity, higher = more binding, comparable within an allelic series).
For CCAGGTCC, the binding signal was 8.71 upbm affinity estimate (log intensity, higher = more binding, comparable within an allelic series) in experiment [2] and 9.08 upbm affinity estimate (log intensity, higher = more binding, comparable within an allelic series) in [3].
Take CCCCGGCG: the binding signal in experiment [4] is 9.5 upbm affinity estimate (log intensity, higher = more binding, comparable within an allelic series); in [5] it was 9.48 upbm affinity estimate (log intensity, higher = more binding, comparable within an allelic series); in experiment [6] it was 9.57 upbm affinity estimate (log intensity, higher = more binding, comparable within an allelic series); in experiment [7] it was 9.55 upbm affinity estimate (log intensity, higher = more binding, comparable within an allelic series).
As for AATTAGTG, in experiment [8], the binding signal was 11.9 upbm affinity estimate (log intensity, higher = more binding, comparable within an allelic series).
GGAGCGCA: the binding signal in experiment [2] is 8.9 upbm affinity estimate (log intensity, higher = more binding, comparable within an allelic series); in experiment [3], 8.91 upbm affinity estimate (log intensity, higher = more binding, comparable within an allelic series).
For GAGGGGGC, the binding signal in experiment [9] is 8.07 upbm affinity estimate (log intensity, higher = more binding, comparable within an allelic series); in experiment [10], 8.05 upbm affinity estimate (log intensity, higher = more binding, comparable within an allelic series).
Consider ATTAATGC, for which the binding signal in [9] is 11.9 upbm affinity estimate (log intensity, higher = more binding, comparable within an allelic series); in experiment [10], 11.7 upbm affinity estimate (log intensity, higher = more binding, comparable within an allelic series).

The values are drawn from publication PMC11006913.
